Values joined by “and” are separate entries in the source; they are usually repeats but may differ in a detail not shown here. Identical values can stand only once. Among all 2,300 compounds or so, about 1,400 (61%) were called active. Inconclusive results (about 29%) are left out. The call rests on the fitted dose curve; in most records, active means well fitted inhibition curve with a large enough effect; inconclusive means small, poorly fitted or top-dose-only effect, or effect the other way; inactive means no such curve, though single readings can be large or run the other way. The set was probably picked from earlier hits. The list shows a part of the results.
Potency means the concentration at half of the fitted maximal effect.

The nature of this assay: Confirmation screen for delayed death inhibitors of the malarial parasite plastid, 96 hour incubation. Further: nearly all actives have a fitted effect of over 60% in size. The note with it: P. falciparum luciferase growth in erythrocytes; series mostly up to 28.7 µM. The essentials: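 Erythrocytes infected with luciferase-expressing P. falciparum (2% hematocrit, 0.1% parasitemia final) in RPMI 1640 with 0.5% Albumax, exposed to compounds 96 h at 37 C, 5% CO2. Growth inhibition read as decreased luciferase luminescence.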
Regarding `OC1(c2cccs2)CN(c2ccc(Br)cc2)C2=[N+]1CCCS2` (stereo not drawn), the Potency was 8.91 µM (active).
Consider `CC(=O)O[C@@]12CO[C@@H]1C[C@H](O)[C@@]1(C)C(=O)[C@H](O)C3=C(C)[C@@H](OC(=O)C(O)[C@@H](NC(=O)OC(C)(C)C)c4ccccc4)C[C@@](O)([C@@H](OC(=O)c4ccccc4)[C@H]21)C3(C)C` (stereo partly drawn), for which the Potency is 0.141 µM (active).
In the case of `Fc1cc2nc(-c3ccncc3)[nH]c2cc1F`, the Potency was 3.16 µM (active).
With `Cn1c(=O)n(Cc2ccccc2)c(=O)c2c1nc1n2CCN1Cc1ccco1`, the Potency was 7.94 µM (active).
Regarding `Cc1cccc(N(Cc2ccccc2)C(=O)CSC(C)C(=O)Nc2cc(C)on2)c1` (stereo not drawn), the Potency is 8.91 µM (active).
For `Cc1ccc(NC(=O)/C(=C\c2ccc([N+](=O)[O-])cc2)NC(=O)c2ccccc2)cc1`, the Potency is 2.82 µM (active).
As for `O=C(NCCN1CCOCC1)c1ccc(Cl)c(S(=O)(=O)N2CCCCC2)c1`, the figure is 14.1 µM (active); as for `O=C(CSc1nnc(COc2ccccc2)n1-c1ccccc1)c1cccs1`, 11.2 µM (active); as for `CCOC(=O)C(C(=O)OCC)C(Nc1cccc(Br)c1)c1ccccc1` (stereo not drawn), 10 µM (active).
In the case of `CCCc1c(C)c2cccc(C)c2[nH]c1=O`, the Potency result is “inactive”.
Turning to `O=C(NCc1cccnc1)/C(=C\c1ccc(-c2cccc(Cl)c2)o1)S(=O)(=O)c1ccccc1`, the Potency was 7.94 µM (active).
As for `O=C(COc1ccc(Cl)cc1)Nc1cc(S(=O)(=O)N2CCCCC2)ccc1N1CCCCC1`, the figure is 5.01 µM (active); as for `O=C(COc1cccc2ccccc12)Nc1ccc(Cl)cc1C(=O)O`, “inactive”.
On to `N#Cc1cc(Oc2cccc3cccnc23)c(-n2nnc3ccccc32)cc1C#N`, for which the Potency is 5.62 µM (active).
As for `O=C(Nc1ccc(N2CCN(C(=O)c3cccs3)CC2)cc1)c1ccc([N+](=O)[O-])o1`, the figure is 2.24 µM (active); as for `NC(=S)Nn1c(-c2ccccc2)nc2ccccc2c1=O`, “inactive”.
Regarding `COc1cc(CNC(=O)CCn2nc(C)c3c(C)n(-c4ccccc4)nc3c2=O)cc(OC)c1OC`, the Potency was 12.6 µM (active).
In the case of `CCOc1cccc2sc(NC(=O)CCS(=O)(=O)c3ccccc3)nc12` it was 5.62 µM (active); in that of `NC(=O)CSc1nc2c(sc3ccccc32)c(=O)n1CCCN1CCOCC1`, 3.16 µM (active).
As to `COC(=O)C(NC(=O)c1ccccc1C)(Nc1ncc(S(=O)(=O)c2ccc([N+](=O)[O-])cc2)s1)C(F)(F)F` (stereo not drawn), the Potency was 3.16 µM (active).
For `CCCCCCCCC[n+]1cccc2c3ccccc3ccc21`, the Potency was 0.158 µM (active).
As for `COc1cccc(NC(=O)c2ccc3c(c2)C(=O)N(CC2CCCO2)C3=O)c1` (stereo not drawn), the entry is “inactive”; as for `CCN(CC)C(=O)C1CCCN(C(=O)c2cc(COc3ccc4ncccc4c3)on2)C1` (stereo not drawn), 11.2 µM (active).
For the compound `COc1ccc(NC2CCCN(C(=O)CCc3ccncc3)C2)cc1OC` (stereo not drawn), the Potency result is “inactive”.
Take `CCCCCCn1c(=O)[nH]c2nc3cc(N)ccc3nc2c1=O`: the Potency was 14.1 µM (active).
Regarding `CCOC(=O)c1c(-c2ccc(-c3ccccc3)cc2)csc1NC(=O)c1cccc(N2C(=O)CCC2=O)c1`, the Potency is 2.24 µM (active).
On to `O=C(N/N=C/C(Cl)=C\c1ccccc1)c1cccs1`, for which the Potency was 4.47 µM (active).
Turning to `Cc1nn(-c2ccccc2)c(C)c1NC(=O)COC(=O)[C@@H](NC(=O)c1ccccc1)C(C)C`, the Potency entry is “inactive”.
In the case of `O=C(O)c1ccc(C=C(c2nc3ccccc3s2)c2nc3ccccc3s2)cc1`, the Potency was 15.8 µM (active).
As for `CC1C/C(=C/c2ccncc2)C(=O)/C(=C/c2ccncc2)C1` (stereo not drawn), the figure is 3.55 µM (active).
On to `CN(C)c1ccc(CN(C(=O)c2ccccc2Br)C2CCS(=O)(=O)C2)cc1` (stereo not drawn), for which the Potency was 14.1 µM (active).
As to `CC(c1ccco1)N(C(=O)c1cc(Cl)cc(Cl)c1)c1ccccn1` (stereo not drawn), the Potency is 12.6 µM (active).
As for `CC(=O)c1ccccc1OCC(O)CN1CCN(C(c2ccccc2)c2ccccc2)CC1` (stereo not drawn), the figure is 3.55 µM (active).
In the case of `CCCNC(=O)c1nnsc1S(=O)(=O)c1ccc(Cl)cc1` it was “inactive”.
Turning to `Cc1cc(C)nc(SCc2nnc(SCC(=O)Nc3nc(-c4ccccc4)cs3)n2C)n1`, the Potency is 14.1 µM (active).
Take `O=C(C=C=Nc1ccccc1)C(=O)N=C=Cc1ccccc1`: the Potency is 7.94 µM (active).
In the case of `COc1ccc(CCn2c(C(C)C)nc3c(c(=O)c4ccccc4n3C)c2=O)cc1` it was 3.16 µM (active); in that of `O=C(COC(=O)c1ccc(O)cc1O)Nc1ccc2ccccc2c1`, “inactive”; in that of `Cc1c(Cc2ccccc2)c(=O)oc2cc(OC(C)C(=O)NCC3CCC(C(=O)O)CC3)c(Cl)cc12` (stereo not drawn), 10 µM (active).
In the case of `Cc1cc(C)cc(-n2c(N)c(C(=O)Nc3c(C)n(C)n(-c4ccccc4)c3=O)c3nc4ccccc4nc32)c1`, the Potency is 3.16 µM (active).
As to `Cc1ccc(S(=O)(=O)C2(C(=O)N3CCCCCC3)CC2)cc1`, the Potency result was “inactive”.
As for `Nc1c(C(=O)CSc2nc3ccccc3o2)c(=O)[nH]c(=O)n1C1CC1`, the Potency is 12.6 µM (active).
Regarding `CCN(CC)S(=O)(=O)c1cc(NC(=O)C(C)OC(=O)c2[nH]c(C)c(C(C)=O)c2C)ccc1C` (stereo not drawn), the Potency is 1.78 µM (active).
With `N=C1S/C(=C\c2ccco2)C(=O)N1c1nccs1`, the Potency is 12.6 µM (active).
On to `O=C(CCCl)Nc1nc2c(s1)CCc1ccccc1-2`, for which the Potency is 11.2 µM (active).
In the case of `CC(=O)N1c2ccc(S(=O)(=O)NCCC(=O)NC3CCCC(C)C3C)cc2CC1C` (stereo not drawn), the Potency is 14.1 µM (active).
For `CCN(CC)Cc1cc2[nH]c3c4ccc(Cl)cc4ncc3c2cc1OC`, the Potency is 0.199 µM (active).
As for `COc1cccc(COC(=O)C2CC(=O)N(Cc3ccco3)C2)c1OC` (stereo not drawn), the entry is “inactive”; as for `Cc1ccc(-c2nn(C(C)(C)C)c3ncnc(N)c23)cc1`, 5.01 µM (active); as for `O=C(CCC1CCCCC1)NCCN1C2=NC[C@H](Cc3ccccc3)N2C[C@H]1Cc1ccc(O)cc1`, 6.31 µM (active).
As for `CC(C)NC(=S)N/N=C/c1sc(N2CCCCC2)nc1-c1cccs1`, the Potency is 5.01 µM (active).
In the case of `CCCCN(CCCC)CCC(O)c1cc2c(Cl)cc(Cl)cc2c2cc(C(F)(F)F)ccc12` (stereo not drawn) it was 39.8 nM (active) and 20 nM (active).
In the case of `CC(C)(C)OC(=O)[C@H](Cc1ccccc1)NC(=O)c1nc[nH]c1C(=O)N1CCN(C(=O)OC(C)(C)C)CC1`, the Potency was 12.6 µM (active).
On to `Fc1ccc2cnc(-c3ccccc3)c(-c3ccc(C(F)(F)F)cc3)c2c1`, for which the Potency is 14.1 µM (active).
For the compound `COc1cc2c(cc1OC)-c1cc(N3CCc4ccccc43)nc(=O)n1CC2`, the Potency is 5.01 µM (active).
In the case of `Cc1ccc(NC(=O)c2ccc(Nc3c([N+](=O)[O-])cc([N+](=O)[O-])cc3[N+](=O)[O-])cc2)cc1` it was 2.24 µM (active); in that of `O=C(CCN1C(=O)C2CC=C(Cl)CC2C1=O)NCc1ccccc1` (stereo not drawn), “inactive”; in that of `O=C1/C(=C/c2ccc(Cl)cc2)SC(=S)N1CCC(=O)N1CCCCC1CCO` (stereo not drawn), 12.6 µM (active).

The values are drawn from PubChem BioAssay AID504848 (National Center for Advancing Translational Sciences (NCATS), 2011).
